Experiment [1] in a line: AP1 Signaling Pathway (AID 357; active = well fitted curve in either direction with a large enough effect, not every such curve was filed as active;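 note: ME-180 reporter cells stimulated with EGF at its EC50 level; % is set by controls: 0 for no effect and ±100 for the full control effect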). The method, boiled down:
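In this screen, ME-180 cells in Opti-MEM with 0.5% dialyzed FBS received EC50 EGF and compound titrations for 5 h. AP-1 reporter beta-lactamase was detected via CCF4 ratio, giving AC50 for positive and negative modulators.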

Experiment [2] concerns the target Cytochrome P450 1A2 (Homo sapiens) (UniProt P05177). In words: p450-cyp1a2 (AID 410; calls by dose curve; note: potency is the fitted concentration of half-maximal effect;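 for activity change, negative = inhibition: -100% = full effect of reference inhibitor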). The procedure, abridged: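 20nM CYP1A2, 100uM Luciferin-ME (=Km), 100mM KPO4; cpd 10 min RT; +NADPH regen, 60 min RT; stop/detect 20 min; luminescence. Normalized to furafylline 57 uM = full inhibition.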
A short description of experiment [3]: NFAT Signaling Pathway (AID 444; active = well fitted curve in either direction with a large enough effect, not every such curve was filed as active;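 note: carbachol stimulus at about its EC50 of 1 µM final; % is set by controls: 0 for no effect and ±100 for the full control effect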). Conditions: Jurkat NFAT-bla M1, carbachol, beta-lactamase ratio, 5 h; at 17.2 µM (top of the series) unless noted. The method, boiled down:
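Jurkat cells with NFAT-driven β-lactamase reporter and co-expressed M1 receptor, stimulated with carbachol (final 1 uM, ~EC50), compound titration, 5 h at 37 °C. CCF4 loaded 1 h at RT; 460/530 nm ratio gave %activity and AC50.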

Experiment [4] is described as follows: Stat Signaling Pathway (AID 446; active = well fitted curve in either direction with a large enough effect, not every such curve was filed as active;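 note: ME-180 cervical cancer cells given 40 pM IL-6 alongside compound; SIE-controlled beta-lactamase reporter measured as 460/530 nm FRET emission ratio; % is set by controls: 0 for no effect and ±100 for the full control effect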). The procedure, abridged: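 Compound effects on IL-6-induced STAT reporter activity were measured in ME-180 cells. After overnight culture, cells were co-treated with 40 pM IL-6 for 5 hrs before beta-lactamase substrate loading at room temperature.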
Experiment [5] deals with 3',5'-cyclic-AMP phosphodiesterase 4B (Homo sapiens) (UniProt Q07343). In words: qHTS Assay for Inhibitors of PDE-IV (AID 607; active = well fitted activation curve with a large enough effect in the main read-out, with a control signal flat, not every such curve was filed as active; note: % of control where 0% means no effect). The method, boiled down:
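ACTOne HEK293 cells carry a modified cAMP-gated CNG channel and express endogenous PDE4; plated 1000 cells/well, compounds up to 22.9 uM final. Membrane-potential dye fluorescence (ex 535/em 590) was read; parental cells received 10 uM forskolin + 100 uM RO 20-1724.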
In general terms: In qHTS, concentration-response curves come from the screen itself.

Experiment [6] is described as follows: qHTS Assay for Lipid Storage Modulators (AID 1519; calls by dose curve). Conditions: Drosophila S3 cells, BODIPY lipid droplet/cell ratio, laser cytometry, cells loaded with oleic acid; for activity change, negative = inhibition: at 25.7 µM (top of the series). The procedure, abridged: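 Cells seeded at 5,000 per well were treated with compounds over a concentration series and loaded with oleic acid (400 uM, as added). Lipid droplet fluorescence (488 nm excitation, 500-530 nm channel) was read by laser-scanning cytometry and normalized to 20 uM Triacsin C.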

For experiment [7], the target named is Ubiquitin carboxyl-terminal hydrolase 1 (Homo sapiens) (UniProt O94782). In words: Inhibitors of USP1/UAF1: Pilot qHTS (AID 504865).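 Note: rhodamine fluorescence freed from ubiquitin-rhodamine substrate followed over time; top concentration of the series differs between compounds; % is set by controls: 0 for no effect and ±100 for the full control effect; nearly all actives have a fitted effect of over 35% in size.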 The procedure, abridged:
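Kinetic fluorescence assay: 1nM USP1/UAF1, 15 min compound preincubation, then 150nM Ub-Rho; 480/540 nm.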

Experiment [8] has as its target Mitogen-activated protein kinase 10 (Mus musculus) (UniProt Q61831). As to the kind of experiment: JNK3 AlphaScreen Assay (AID 530; active = well fitted curve in either direction with a large enough effect, not every such curve was filed as active;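 note: kinase came from lysate of stimulated human HepG2 cells; signal reports phosphorylation of biotinylated GST-cJun 1-79 at Ser73 with 10 µM ATP; % is set by controls: 0 for no effect and ±100 for the full control effect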). The method, boiled down:
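HepG2 lysate (IL-1b/TNFa pre-activated) + biotin-GST-cJun 1-79 + anti-pSer73 cJun; cpd titration, 15 min RT; ATP 10 uM start; Tris pH 7.6, MgCl2, DTT, vanadate; beads in EDTA buffer; AlphaScreen.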
(In general: Alpha assays give light when donor and acceptor beads are brought close together.)

Experiment [9] is described as follows: S16 Schwann cell viability assay (CellTiter-Glo assay) (AID 624031).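 Note: plate controls were DMSO-treated cells for no effect and cell-free wells for full effect; nearly all actives have a fitted effect of over 70% in size.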 The method, boiled down:
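Luminescent ATP read-out (CellTiter-Glo) after 24 h compound exposure of native S16 rat Schwann cells at 37 °C. Signals were normalized between cell-free wells and DMSO-treated cells, set as 0% activity.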
A general note: ATP-based viability assays read luminescence as a measure of living cells.

Experiment [10] is described as follows: S16 Schwann cell PMP22 intronic element firefly luciferase assay (AID 624032).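 Note: plate controls were DMSO for no effect and PTC124 positive control mean for full effect; nearly all actives have a fitted effect of over 30% in size.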 The procedure, abridged:
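Rat S16 Schwann cells stably carrying firefly luciferase driven by a PMP22 intronic element, in 10% FBS, treated 24 h at 37 C. ONE-Glo luminescence normalized to PTC124 control and DMSO (0%); curves classed by r2, magnitude and activity.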

Experiment [11] can be described thus: qHTS profiling for inhibitors of Plasmodium falciparum proliferation (AID 504749).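 Note: 0% = DMSO vehicle and full inhibition = artemisinin control; nearly all actives have a fitted effect of over 60% in size.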 Conditions: P. falciparum in erythrocytes, SYBR Green DNA, 72 h, at 12.8 µM (top of the series). The method, boiled down:
(§1)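 SYBR Green fluorescence (ex 485 nm, em 535 nm) reports parasite DNA after 72 h compound exposure of infected red cells at 0.3% parasitemia, 2.5% hematocrit; signal normalized to 0.29 uM artemisinin and vehicle wells.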

In experiment [12] the test system is 3D7. Described as above. Conditions: P. falciparum in erythrocytes, SYBR Green DNA, 72 h; series mostly up to 12.8 µM. The procedure, abridged:
as §1

Experiment [13] concerns AS120. The experiment is described as above. Conditions: P. falciparum in erythrocytes, SYBR Green DNA, 72 h; series mostly up to 12.8 µM. The method, boiled down:
as §1

For experiment [14], the system named is ATS189. The experiment is described as above. Conditions: P. falciparum in erythrocytes, SYBR Green DNA, 72 h; series mostly up to 12.8 µM. The method, boiled down: as §1
The test system of experiment [15] is CP217. The experiment is described as above. Conditions: P. falciparum in erythrocytes, SYBR Green DNA, 72 h; series mostly up to 12.8 µM. The procedure, abridged: as §1
Experiment [16] relates to CP247. Described as above. Conditions: P. falciparum in erythrocytes, SYBR Green DNA, 72 h; series mostly up to 12.8 µM. The method, boiled down:
as §1

Experiment [17] concerns CP250. The description is as above. Conditions: P. falciparum in erythrocytes, SYBR Green DNA, 72 h; series mostly up to 12.8 µM. The procedure, abridged: as §1
For experiment [18], the system named is SC27B. Described as above. Conditions: P. falciparum in erythrocytes, SYBR Green DNA, 72 h; series mostly up to 12.8 µM. The procedure, abridged:
as §1

Experiment [19] concerns the target Glucocorticoid receptor (Homo sapiens) (UniProt P04150). As to the kind of experiment: GR-GFP Redistribution (AID 450;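 active = compounds whose dose series gives a full or clear partial fitted curve of increased nuclear translocation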; note: potency is the fitted concentration of half-maximal effect). Conditions: U2OS GR-GFP nuclear translocation, laser cytometry, 2 h.
The target is the same in experiment [20]. In words: GR-EFC Redistribution (AID 451; calls by dose curve; note: potency is the fitted concentration of half-maximal effect). Conditions: CHO-K1 GR-EFC translocation, beta-gal luminescence, 2 h. The procedure, abridged: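 CHO-K1 cells expressing nuclear EA and GR-ED fragments of b-gal; compounds titrated up to 46 uM final, 2 h at 37 C. GR nuclear translocation read as complemented b-gal luminescence after 1 h RT detection.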
The mark [21] stands for this setting: measured here: cell count channel max response.
The mark [22] stands for this setting: measured here: lipid channel max response.

Structures are written as SMILES. Results filed as inconclusive are left out. Calls of active or inactive are those of the source. Unless noted, calls come from the whole dose curve; as a rule, active = well fitted curve in the direction sought with a large enough effect; inconclusive = small, poorly fitted or top-dose-only effect, or another doubt; inactive = no such curve, though single readings can be large; an effect the other way counts as inactive or inconclusive.

Chain of Ubiquitin carboxyl-terminal hydrolase 1 (Homo sapiens) (O94782 whole entry, looked up): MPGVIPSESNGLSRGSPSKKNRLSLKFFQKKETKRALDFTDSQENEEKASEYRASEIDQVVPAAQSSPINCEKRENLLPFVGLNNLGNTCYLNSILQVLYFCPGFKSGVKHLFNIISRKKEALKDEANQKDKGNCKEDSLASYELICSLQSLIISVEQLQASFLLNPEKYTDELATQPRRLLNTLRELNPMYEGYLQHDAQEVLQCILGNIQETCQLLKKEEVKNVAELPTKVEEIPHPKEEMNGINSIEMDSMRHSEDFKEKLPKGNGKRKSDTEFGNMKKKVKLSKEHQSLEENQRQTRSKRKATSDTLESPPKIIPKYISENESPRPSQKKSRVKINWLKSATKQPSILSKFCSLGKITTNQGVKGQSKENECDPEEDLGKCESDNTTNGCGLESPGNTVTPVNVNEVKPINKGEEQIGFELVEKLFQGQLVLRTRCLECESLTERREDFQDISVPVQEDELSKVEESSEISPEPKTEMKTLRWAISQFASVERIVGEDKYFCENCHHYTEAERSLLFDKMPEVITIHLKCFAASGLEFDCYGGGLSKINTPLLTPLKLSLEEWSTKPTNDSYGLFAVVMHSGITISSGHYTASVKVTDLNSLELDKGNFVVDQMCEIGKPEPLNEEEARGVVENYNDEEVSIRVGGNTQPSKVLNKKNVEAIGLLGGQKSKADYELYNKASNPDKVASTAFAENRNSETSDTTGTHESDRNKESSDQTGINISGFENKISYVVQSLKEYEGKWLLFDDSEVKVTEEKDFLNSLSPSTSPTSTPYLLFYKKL
Chain of Cytochrome P450 1A2 (Homo sapiens) (P05177 whole entry, looked up): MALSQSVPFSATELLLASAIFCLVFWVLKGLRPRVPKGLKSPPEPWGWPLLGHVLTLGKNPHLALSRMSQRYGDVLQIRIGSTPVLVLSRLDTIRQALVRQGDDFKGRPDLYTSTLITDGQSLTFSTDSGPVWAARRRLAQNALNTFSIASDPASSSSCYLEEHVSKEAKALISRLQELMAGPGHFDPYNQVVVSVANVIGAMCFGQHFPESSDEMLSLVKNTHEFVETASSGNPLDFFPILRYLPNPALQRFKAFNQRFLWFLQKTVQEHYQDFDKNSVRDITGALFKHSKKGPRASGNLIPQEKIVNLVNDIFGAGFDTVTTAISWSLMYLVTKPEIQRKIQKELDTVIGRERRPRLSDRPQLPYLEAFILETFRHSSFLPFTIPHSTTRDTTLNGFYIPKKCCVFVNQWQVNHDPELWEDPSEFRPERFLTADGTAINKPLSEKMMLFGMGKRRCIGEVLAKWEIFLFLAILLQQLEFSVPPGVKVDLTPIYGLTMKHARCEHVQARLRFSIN
Chain of 3',5'-cyclic-AMP phosphodiesterase 4B (Homo sapiens) (Q07343 whole entry, looked up): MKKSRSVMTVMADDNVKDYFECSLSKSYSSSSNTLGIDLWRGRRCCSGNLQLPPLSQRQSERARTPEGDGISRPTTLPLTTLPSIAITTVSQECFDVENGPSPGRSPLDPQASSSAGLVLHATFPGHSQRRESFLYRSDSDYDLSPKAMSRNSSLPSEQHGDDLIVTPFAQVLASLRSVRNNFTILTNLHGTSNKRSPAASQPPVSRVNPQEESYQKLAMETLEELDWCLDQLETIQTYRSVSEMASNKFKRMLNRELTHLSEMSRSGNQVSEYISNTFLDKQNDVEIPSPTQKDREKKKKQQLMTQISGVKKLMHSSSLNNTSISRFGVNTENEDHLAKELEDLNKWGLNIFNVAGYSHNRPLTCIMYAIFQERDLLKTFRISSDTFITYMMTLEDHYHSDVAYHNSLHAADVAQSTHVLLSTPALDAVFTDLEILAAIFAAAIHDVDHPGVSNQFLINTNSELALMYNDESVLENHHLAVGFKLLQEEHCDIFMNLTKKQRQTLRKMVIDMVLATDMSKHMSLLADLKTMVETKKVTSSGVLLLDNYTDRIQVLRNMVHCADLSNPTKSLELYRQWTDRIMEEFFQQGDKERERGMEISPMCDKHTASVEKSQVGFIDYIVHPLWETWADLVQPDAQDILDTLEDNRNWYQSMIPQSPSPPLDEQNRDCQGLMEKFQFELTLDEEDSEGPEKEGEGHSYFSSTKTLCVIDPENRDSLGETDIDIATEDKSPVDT
Chain of Glucocorticoid receptor (Homo sapiens) (P04150 whole entry, looked up, the tested form may be a part): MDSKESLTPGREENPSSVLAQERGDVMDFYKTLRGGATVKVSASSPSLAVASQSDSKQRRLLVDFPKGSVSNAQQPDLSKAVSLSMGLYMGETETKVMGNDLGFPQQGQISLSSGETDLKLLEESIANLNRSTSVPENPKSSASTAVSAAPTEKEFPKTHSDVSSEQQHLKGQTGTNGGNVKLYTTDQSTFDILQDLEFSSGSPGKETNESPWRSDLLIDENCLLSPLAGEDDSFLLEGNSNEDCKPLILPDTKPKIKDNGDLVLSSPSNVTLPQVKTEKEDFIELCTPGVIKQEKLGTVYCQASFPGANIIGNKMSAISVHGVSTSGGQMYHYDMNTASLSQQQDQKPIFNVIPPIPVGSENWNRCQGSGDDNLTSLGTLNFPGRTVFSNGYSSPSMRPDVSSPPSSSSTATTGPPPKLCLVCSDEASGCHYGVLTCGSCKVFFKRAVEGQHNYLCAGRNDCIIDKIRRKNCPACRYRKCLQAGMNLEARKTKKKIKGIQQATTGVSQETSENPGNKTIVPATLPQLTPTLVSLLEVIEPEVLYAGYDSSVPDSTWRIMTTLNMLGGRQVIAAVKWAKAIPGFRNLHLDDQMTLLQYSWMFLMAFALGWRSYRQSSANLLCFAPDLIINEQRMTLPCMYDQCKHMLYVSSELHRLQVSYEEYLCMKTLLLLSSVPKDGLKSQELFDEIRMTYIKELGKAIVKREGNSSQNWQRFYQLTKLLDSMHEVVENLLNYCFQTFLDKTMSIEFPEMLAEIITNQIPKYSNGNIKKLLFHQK

In the case of `C[C@@]12C=CC(=O)C=C1CC[C@@H]1[C@@H]2[C@H](O)C[C@]2(C)[C@@H]1CC[C@]2(O)C(=O)CO`, the molecule was classed as inactive in experiment [1], in experiment [4] and in [5]. The Potency entry in [2] and in experiment [7] was “inactive” in each case. For the same molecule, the activity change, negative = inhibition in experiment [3] is -7.95% (inactive); in [6], -5.21% (inactive). The max response in experiment [6] (setting [21]) was 2.46%; in experiment [6] (setting [22]), -3.94%.
In the case of `CCOC(=O)C1=C(C)NC(C)=C(C(=O)OC)[C@@H]1c1cccc([N+](=O)[O-])c1`, the molecule was called inactive in experiment [1], in experiment [4] and in experiment [5]. Further, in experiment [2], the Potency is 15.8 µM (active). Moreover, the activity change, negative = inhibition in experiment [3] is -23.9% (inactive); in [6], 0.673% (inactive). The Potency result in [8] and in experiment [7] was “inactive” in each case. For the same molecule, the max response in experiment [6] (setting [21]) is -15%; in experiment [6] (setting [22]), -22.2%.
Consider `CCCC[C@H](CC)CN1CN(C[C@@H](CC)CCCC)CC(C)(N)C1`, for which the outcome in experiment [1], in [4], in experiment [5] and in experiment [9] was inactive. Besides, the Potency result in [2], in experiment [8], in experiment [10], in experiment [12], in experiment [13] and in experiment [14] was “inactive” each time. Also, the Potency result in experiment [15], in experiment [16], in experiment [17] and in [18] was “inactive” throughout. Further, the activity change, negative = inhibition in [3] was -26.2% (inactive); in experiment [6] it was -1.27% (inactive). For the same molecule, the max response in experiment [6] (setting [21]) was 0.881%; in experiment [6] (setting [22]) it was -2.09%. The activity, negative = inhibition was -5.01% (inactive) in [11] (parasite line A) and 14.7% (inactive) in experiment [11] (parasite line B).
Turning to `CC(C)CC(=O)N[C@H](C(=O)N[C@H](C(=O)N[C@@H](CC(C)C)[C@H](O)CC(=O)N[C@@H](C)C(=O)N[C@@H](CC(C)C)[C@H](O)CC(=O)O)C(C)C)C(C)C`, the molecule was classed as inactive in [1], in experiment [4] and in experiment [5]. Further, the Potency entry in experiment [2], in [8] and in experiment [7] was “inactive” each time. The results for the activity change, negative = inhibition in experiment [3] and in [6] were -1.98% (inactive) and 1.03% (inactive), respectively. The max response in [6] (setting [21]) came to 20.1%; in experiment [6] (setting [22]), 8.75%.
Take `CC1(C)S[C@@H]2[C@H](NC(=O)C(N)c3ccccc3)C(=O)N2[C@H]1C(=O)O` (stereo not given in full): the result in experiment [1], in [4] and in experiment [5] was inactive. In addition, the Potency entry in [2], in experiment [8] and in experiment [7] was “inactive” in each case. Besides, the activity change, negative = inhibition in [3] is -1.78% (inactive); in [6], -0.37% (inactive). Besides, the max response amounted to 8.14% in experiment [6] (setting [21]) and 6.97% in [6] (setting [22]).
For the molecule `CCC(=O)OCC(=O)[C@@]1(OC(=O)CC)[C@H](C)C[C@@H]2[C@H]3CCC4=CC(=O)C=C[C@]4(C)[C@]3(Cl)[C@@H](O)C[C@@]21C`, the molecule was classed as inactive in experiment [1], in experiment [4] and in experiment [5]. The Potency entry in experiment [2] and in experiment [8] was “inactive” each time. The activity change, negative = inhibition was -10.9% (inactive) in experiment [3] and -9.54% (inactive) in experiment [6]. In addition, the max response in experiment [6] (setting [21]) was -5.37%; in experiment [6] (setting [22]), -14.6%.
Turning to `CC(C)NC[C@H]1CCc2cc(CO)c([N+](=O)[O-])cc2N1`, the outcome in experiment [1], in experiment [4], in experiment [5] and in [9] was inactive. The Potency was 10 µM (active) in experiment [2], > 20.6 µM (inactive) in experiment [19] and > 20.6 µM (inactive) in [20]. For the same molecule, the Potency entry in experiment [8], in experiment [7], in [10], in experiment [12], in [13] and in [14] was “inactive” throughout. In addition, the Potency result in experiment [15], in experiment [16], in [17] and in experiment [18] was “inactive” throughout. Moreover, the activity change, negative = inhibition in experiment [6] is -3.1% (inactive). For the same molecule, the max response was -10% in experiment [6] (setting [21]) and -14.1% in [6] (setting [22]). The activity, negative = inhibition in experiment [11] (parasite line A) was 7.96% (inactive); in [11] (parasite line B) it was 12.7% (inactive).
